Assay results taken from a collection of fitness landscapes (doi:10.1016/j.celrep.2020.107928).
Whole data set: some 81,000 sequences, median “one-hybrid fitness for binding parS DNA” near -0.17, cut for the highest 2% near 0.51. For the sample, the highest values were picked, then their nearest neighbours and some sequences at random.

B1: Caulobacter ParB omega fusion; a variant is named by its letters at X, in order, B8GW30 (parent)
chain: MESVVVGEPGMSEGRRGLGRGLSALLGEVDAAPAQAPGEQLGGSREAPIEILQRNPDQPRRTFREEDLEDLSNSIREKGVLQPILVRPSPDTAGEYQIVAGERAWRAAQRAGLKTVPIMVRELDDLAVLEIGIIENVQRADLNVLEEALSYKVLMEKFERTQENIAQTIGKSXSHVANXMRLLXLPDEVQSYLVSGELTAXHARAIAAAADPVALAKQIIEGGLSVRETEALARKAPNLSAGKSKGGRPPRVKDTDTQALESDLSSVLGLDVSIDHRGSTGTLTITYATLEQLDDLCNRLTRGI

Variants of: B1
Test: one-hybrid fitness for binding parS DNA (scaled: cognate 1, non-cognate 0); higher = stronger binding
Details: with parS DNA site
In short: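 Fitness is the rescaled log change in variant-to-wild-type read ratio, measured by Illumina sequencing of plasmids before and after bacterial one-hybrid selection. The scale puts cognate at 1 and non-cognate at 0. Selection of Caulobacter ParB libraries, four specificity codons randomised, took place in E. coli USO with a HIS3 reporter, site 19 bp from the promoter, over 48 hours at 37°C on M9-minus-histidine with 0.1 mM IPTG and 5 mM 3-AT.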

Question: With RTKW as the variant, how does the “one-hybrid fitness for binding parS DNA” value read?
Answer: 0.668

Question: For RTVW, which “one-hybrid fitness for binding parS DNA” value is on record?
Answer: 0.218

Question: NNGS was tested. Which “one-hybrid fitness for binding parS DNA” value did it give?
Answer: ≤ 0.2

Question: With PVIL as the variant, how does the “one-hybrid fitness for binding parS DNA” value read?
Answer: ≤ 0.2

Question: How did the “one-hybrid fitness for binding parS DNA” value turn out when PSIS was run?
Answer: ≤ 0.2

Question: TSQY was tested. Which “one-hybrid fitness for binding parS DNA” value did it give?
Answer: ≤ 0.2

Question: Which “one-hybrid fitness for binding parS DNA” value does the source give for PQCN here?
Answer: ≤ 0.2

Question: How did the “one-hybrid fitness for binding parS DNA” value turn out when RTDD was run?
Answer: ≤ 0.2

Question: With RTNF as the variant, how does the “one-hybrid fitness for binding parS DNA” value read?
Answer: 0.403

Question: For RTDG, which “one-hybrid fitness for binding parS DNA” value is on record?
Answer: 0.935

Question: How did the “one-hybrid fitness for binding parS DNA” value turn out when RTDP was run?
Answer: ≤ 0.2

Question: With RTNG as the variant, how does the “one-hybrid fitness for binding parS DNA” value read?
Answer: 0.968

Question: RTNH was tested. Which “one-hybrid fitness for binding parS DNA” value did it give?
Answer: ≤ 0.2

Question: For MGVN, which “one-hybrid fitness for binding parS DNA” value is on record?
Answer: ≤ 0.2

Question: With DGDV as the variant, how does the “one-hybrid fitness for binding parS DNA” value read?
Answer: ≤ 0.2

Question: WCVR was tested. Which “one-hybrid fitness for binding parS DNA” value did it give?
Answer: ≤ 0.2

Question: For CTRY, which “one-hybrid fitness for binding parS DNA” value is on record?
Answer: ≤ 0.2

Question: Which “one-hybrid fitness for binding parS DNA” value does the source give for YMTL here?
Answer: ≤ 0.2

Question: CALA was tested. Which “one-hybrid fitness for binding parS DNA” value did it give?
Answer: ≤ 0.2

Question: For RNGG, which “one-hybrid fitness for binding parS DNA” value is on record?
Answer: 0.841

Question: RNWQ was tested. Which “one-hybrid fitness for binding parS DNA” value did it give?
Answer: ≤ 0.2

Question: Which “one-hybrid fitness for binding parS DNA” value does the source give for RNLY here?
Answer: 0.303

Question: How did the “one-hybrid fitness for binding parS DNA” value turn out when RNLQ was run?
Answer: ≤ 0.2

Question: For RNSH, which “one-hybrid fitness for binding parS DNA” value is on record?
Answer: ≤ 0.2

Question: For RNSD, which “one-hybrid fitness for binding parS DNA” value is on record?
Answer: ≤ 0.2

Question: RNLG was tested. Which “one-hybrid fitness for binding parS DNA” value did it give?
Answer: 0.831

Question: With RNWM as the variant, how does the “one-hybrid fitness for binding parS DNA” value read?
Answer: ≤ 0.2

Question: For RNGN, which “one-hybrid fitness for binding parS DNA” value is on record?
Answer: 0.242

Question: With RNGH as the variant, how does the “one-hybrid fitness for binding parS DNA” value read?
Answer: ≤ 0.2

Question: With RNWG as the variant, how does the “one-hybrid fitness for binding parS DNA” value read?
Answer: 0.651

Question: For RNSG, which “one-hybrid fitness for binding parS DNA” value is on record?
Answer: 0.921

Question: With DCGR as the variant, how does the “one-hybrid fitness for binding parS DNA” value read?
Answer: ≤ 0.2

Question: How did the “one-hybrid fitness for binding parS DNA” value turn out when MWMK was run?
Answer: ≤ 0.2

Question: Which “one-hybrid fitness for binding parS DNA” value does the source give for TMVR here?
Answer: ≤ 0.2

Question: With TWPL as the variant, how does the “one-hybrid fitness for binding parS DNA” value read?
Answer: ≤ 0.2

Question: How did the “one-hybrid fitness for binding parS DNA” value turn out when YNCT was run?
Answer: ≤ 0.2

Question: For YGAI, which “one-hybrid fitness for binding parS DNA” value is on record?
Answer: ≤ 0.2

Question: With AARF as the variant, how does the “one-hybrid fitness for binding parS DNA” value read?
Answer: ≤ 0.2

Question: Which “one-hybrid fitness for binding parS DNA” value does the source give for ITIY here?
Answer: ≤ 0.2

Question: Which “one-hybrid fitness for binding parS DNA” value does the source give for RNHK here?
Answer: ≤ 0.2

Question: Which “one-hybrid fitness for binding parS DNA” value does the source give for RNYR here?
Answer: ≤ 0.2

Question: RNCF was tested. Which “one-hybrid fitness for binding parS DNA” value did it give?
Answer: ≤ 0.2

Question: With RNHM as the variant, how does the “one-hybrid fitness for binding parS DNA” value read?
Answer: ≤ 0.2

Question: Which “one-hybrid fitness for binding parS DNA” value does the source give for RNQF here?
Answer: ≤ 0.2

Question: With RNCH as the variant, how does the “one-hybrid fitness for binding parS DNA” value read?
Answer: ≤ 0.2

Question: How did the “one-hybrid fitness for binding parS DNA” value turn out when RNQG was run?
Answer: 0.882

Question: RNCG was tested. Which “one-hybrid fitness for binding parS DNA” value did it give?
Answer: 0.771

Question: For RNQQ, which “one-hybrid fitness for binding parS DNA” value is on record?
Answer: ≤ 0.2

Question: For RNHG, which “one-hybrid fitness for binding parS DNA” value is on record?
Answer: 0.866

Question: Which “one-hybrid fitness for binding parS DNA” value does the source give for RNYG here?
Answer: 0.789

Question: For RNYP, which “one-hybrid fitness for binding parS DNA” value is on record?
Answer: ≤ 0.2

Question: Which “one-hybrid fitness for binding parS DNA” value does the source give for GTAW here?
Answer: ≤ 0.2

Question: LGVR was tested. Which “one-hybrid fitness for binding parS DNA” value did it give?
Answer: ≤ 0.2

Question: How did the “one-hybrid fitness for binding parS DNA” value turn out when PMST was run?
Answer: ≤ 0.2

Question: For LAKV, which “one-hybrid fitness for binding parS DNA” value is on record?
Answer: ≤ 0.2

Question: With PYNM as the variant, how does the “one-hybrid fitness for binding parS DNA” value read?
Answer: ≤ 0.2

Question: With TKAL as the variant, how does the “one-hybrid fitness for binding parS DNA” value read?
Answer: ≤ 0.2

Question: For PHQS, which “one-hybrid fitness for binding parS DNA” value is on record?
Answer: ≤ 0.2

Question: Which “one-hybrid fitness for binding parS DNA” value does the source give for QTGN here?
Answer: ≤ 0.2

Question: With NQIG as the variant, how does the “one-hybrid fitness for binding parS DNA” value read?
Answer: ≤ 0.2

Question: For LHGR, which “one-hybrid fitness for binding parS DNA” value is on record?
Answer: ≤ 0.2

Question: For WVYT, which “one-hybrid fitness for binding parS DNA” value is on record?
Answer: ≤ 0.2

Question: For VPRP, which “one-hybrid fitness for binding parS DNA” value is on record?
Answer: ≤ 0.2

Question: With RNRG as the variant, how does the “one-hybrid fitness for binding parS DNA” value read?
Answer: 0.94

Question: With RNRK as the variant, how does the “one-hybrid fitness for binding parS DNA” value read?
Answer: ≤ 0.2

Question: Which “one-hybrid fitness for binding parS DNA” value does the source give for RNRY here?
Answer: 0.503

Question: For FALT, which “one-hybrid fitness for binding parS DNA” value is on record?
Answer: ≤ 0.2

Question: KIQT was tested. Which “one-hybrid fitness for binding parS DNA” value did it give?
Answer: ≤ 0.2

Question: How did the “one-hybrid fitness for binding parS DNA” value turn out when TSHI was run?
Answer: ≤ 0.2

Question: Which “one-hybrid fitness for binding parS DNA” value does the source give for RVKF here?
Answer: 0.355

Question: For RVKR, which “one-hybrid fitness for binding parS DNA” value is on record?
Answer: ≤ 0.2

Question: With RVVC as the variant, how does the “one-hybrid fitness for binding parS DNA” value read?
Answer: 0.914

Question: How did the “one-hybrid fitness for binding parS DNA” value turn out when RVVR was run?
Answer: ≤ 0.2

Question: For RVKC, which “one-hybrid fitness for binding parS DNA” value is on record?
Answer: 0.813

Question: Which “one-hybrid fitness for binding parS DNA” value does the source give for RVVQ here?
Answer: ≤ 0.2

Question: DKVG was tested. Which “one-hybrid fitness for binding parS DNA” value did it give?
Answer: ≤ 0.2

Question: How did the “one-hybrid fitness for binding parS DNA” value turn out when QKKI was run?
Answer: ≤ 0.2

Question: How did the “one-hybrid fitness for binding parS DNA” value turn out when HVMR was run?
Answer: ≤ 0.2

Question: With RLEP as the variant, how does the “one-hybrid fitness for binding parS DNA” value read?
Answer: ≤ 0.2

Question: RLES was tested. Which “one-hybrid fitness for binding parS DNA” value did it give?
Answer: 1

Question: RCES was tested. Which “one-hybrid fitness for binding parS DNA” value did it give?
Answer: 1.02

Question: RAEN was tested. Which “one-hybrid fitness for binding parS DNA” value did it give?
Answer: 0.337

Question: With RAES as the variant, how does the “one-hybrid fitness for binding parS DNA” value read?
Answer: 0.948

Question: RFEP was tested. Which “one-hybrid fitness for binding parS DNA” value did it give?
Answer: ≤ 0.2

Question: With RCEP as the variant, how does the “one-hybrid fitness for binding parS DNA” value read?
Answer: ≤ 0.2

Question: RFEN was tested. Which “one-hybrid fitness for binding parS DNA” value did it give?
Answer: 0.342

Question: RPES was tested. Which “one-hybrid fitness for binding parS DNA” value did it give?
Answer: ≤ 0.2

Question: For RFES, which “one-hybrid fitness for binding parS DNA” value is on record?
Answer: 0.881

Question: With RLEH as the variant, how does the “one-hybrid fitness for binding parS DNA” value read?
Answer: 0.228

Question: RAED was tested. Which “one-hybrid fitness for binding parS DNA” value did it give?
Answer: ≤ 0.2

Question: For SMRL, which “one-hybrid fitness for binding parS DNA” value is on record?
Answer: ≤ 0.2

Question: With HSNG as the variant, how does the “one-hybrid fitness for binding parS DNA” value read?
Answer: ≤ 0.2

Question: Which “one-hybrid fitness for binding parS DNA” value does the source give for IHDA here?
Answer: ≤ 0.2

Question: With GPGK as the variant, how does the “one-hybrid fitness for binding parS DNA” value read?
Answer: ≤ 0.2

Question: For LPNM, which “one-hybrid fitness for binding parS DNA” value is on record?
Answer: ≤ 0.2

Question: Which “one-hybrid fitness for binding parS DNA” value does the source give for LTRT here?
Answer: ≤ 0.2

Question: How did the “one-hybrid fitness for binding parS DNA” value turn out when GAAR was run?
Answer: ≤ 0.2

Question: With NIPL as the variant, how does the “one-hybrid fitness for binding parS DNA” value read?
Answer: ≤ 0.2
